# Reference: paper PMC7862700, “An all-to-all approach to the identification of sequence-specific readers for epigenetic DNA modifications on cytosine”
# Assays:
# Assay in all cases: DAPPL (digital affinity profiling via proximity ligation, sequencing); 10 mM Tris-HCl pH 7.5, 50 mM NaCl, 1 mM DTT, 4% glycerol, room temperature, 30 min; GST-TFs on glutathione beads, 16-mer random dsDNA library, 0.1% formaldehyde crosslink after washing; high values mean tight binding
# Conditions in all cases: protein: recombinant; tags: N-terminal GST; dsDNA, one strand shown
# [1] = biological target: T1, ELK1 (Homo sapiens, UniProt P19419 1-428)
# T1 sequence: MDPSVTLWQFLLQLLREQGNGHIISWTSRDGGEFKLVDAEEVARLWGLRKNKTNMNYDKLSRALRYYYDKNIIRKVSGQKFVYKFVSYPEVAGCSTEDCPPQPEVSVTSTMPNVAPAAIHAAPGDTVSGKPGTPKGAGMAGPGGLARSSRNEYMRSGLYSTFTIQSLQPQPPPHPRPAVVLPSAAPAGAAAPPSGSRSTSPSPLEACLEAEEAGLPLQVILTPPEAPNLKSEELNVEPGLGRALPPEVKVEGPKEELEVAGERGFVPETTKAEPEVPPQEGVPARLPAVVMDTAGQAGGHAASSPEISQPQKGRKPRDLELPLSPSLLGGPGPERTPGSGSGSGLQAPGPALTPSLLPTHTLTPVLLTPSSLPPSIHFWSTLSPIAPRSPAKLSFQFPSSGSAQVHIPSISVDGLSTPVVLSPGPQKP
# Outline: (§1)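 Human transcription factors fused to GST were expressed in yeast, captured on glutathione beads, given DNA barcodes and pooled with a GST-only negative control. Pools were incubated with 200 nmole of a 16-mer random double-stranded DNA library in Tris/NaCl/DTT/glycerol buffer at room temperature for 30 min. They were then washed, crosslinked with 0.1% formaldehyde, proximity-ligated (BsaI/T4 ligase, 1 h, 37 °C), PCR-amplified and sequenced on an Illumina NextSeq500. Binding signal is each 6-mer's read frequency for a factor divided by its frequency for the GST control.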
# [2] = biological target: T2, GABPA (Homo sapiens, UniProt Q06546 1-454)
# T2 sequence: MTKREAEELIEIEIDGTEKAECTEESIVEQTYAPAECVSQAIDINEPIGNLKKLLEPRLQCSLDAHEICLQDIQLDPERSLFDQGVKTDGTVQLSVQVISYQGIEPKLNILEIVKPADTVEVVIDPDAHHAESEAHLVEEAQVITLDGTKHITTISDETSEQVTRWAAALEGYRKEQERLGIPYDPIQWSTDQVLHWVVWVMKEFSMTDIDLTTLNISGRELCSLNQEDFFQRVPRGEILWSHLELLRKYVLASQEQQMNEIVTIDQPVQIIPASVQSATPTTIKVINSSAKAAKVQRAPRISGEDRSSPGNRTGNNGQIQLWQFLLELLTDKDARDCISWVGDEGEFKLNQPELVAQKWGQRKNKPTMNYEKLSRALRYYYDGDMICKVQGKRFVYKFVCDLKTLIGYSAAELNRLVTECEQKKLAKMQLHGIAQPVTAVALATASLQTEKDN
# Outline: as §1
# [3] = biological target: T3, ERG (Homo sapiens, UniProt P11308 1-479)
# T3 sequence: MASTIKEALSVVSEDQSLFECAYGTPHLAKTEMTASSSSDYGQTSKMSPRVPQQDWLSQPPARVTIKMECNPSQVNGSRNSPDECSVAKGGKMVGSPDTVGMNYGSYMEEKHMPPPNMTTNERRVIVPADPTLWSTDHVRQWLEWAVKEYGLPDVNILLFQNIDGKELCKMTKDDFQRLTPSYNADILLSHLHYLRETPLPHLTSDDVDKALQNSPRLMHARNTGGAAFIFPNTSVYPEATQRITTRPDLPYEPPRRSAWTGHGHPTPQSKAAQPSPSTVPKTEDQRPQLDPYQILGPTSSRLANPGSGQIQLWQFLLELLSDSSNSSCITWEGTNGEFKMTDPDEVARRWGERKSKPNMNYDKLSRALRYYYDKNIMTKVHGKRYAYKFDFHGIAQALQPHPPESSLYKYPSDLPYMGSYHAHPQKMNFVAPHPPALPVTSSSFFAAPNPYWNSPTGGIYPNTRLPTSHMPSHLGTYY
# Outline: as §1
# [4] = biological target: ELF1 (Homo sapiens, UniProt P32519 1-619)
# Outline: as §1
# [5] = biological target: T4, EHF (Homo sapiens, UniProt Q9NZC4 1-300)
# T4 sequence: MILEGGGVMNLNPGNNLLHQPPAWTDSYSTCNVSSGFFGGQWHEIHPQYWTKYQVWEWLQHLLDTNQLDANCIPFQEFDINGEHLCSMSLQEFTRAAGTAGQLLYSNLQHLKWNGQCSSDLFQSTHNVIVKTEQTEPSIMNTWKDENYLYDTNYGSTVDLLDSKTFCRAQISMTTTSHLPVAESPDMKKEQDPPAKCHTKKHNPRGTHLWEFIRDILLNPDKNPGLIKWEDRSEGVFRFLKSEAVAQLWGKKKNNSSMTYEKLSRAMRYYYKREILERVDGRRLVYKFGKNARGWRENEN
# Outline: as §1
# [6] = biological target: SPIB (Homo sapiens, UniProt Q01892 1-262)
# Outline: as §1
# [7] = biological target: T5, FEV (Homo sapiens, UniProt Q99581 1-238)
# T5 sequence: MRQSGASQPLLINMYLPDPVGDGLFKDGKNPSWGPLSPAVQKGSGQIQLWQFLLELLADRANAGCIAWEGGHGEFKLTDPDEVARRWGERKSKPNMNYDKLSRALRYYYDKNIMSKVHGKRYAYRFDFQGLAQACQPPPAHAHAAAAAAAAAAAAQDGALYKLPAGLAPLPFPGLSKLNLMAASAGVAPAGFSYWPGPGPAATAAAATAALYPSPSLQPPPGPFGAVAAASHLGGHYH
# Outline: as §1
# [8] = biological target: ETV5 (Homo sapiens, UniProt P41161 1-510)
# Outline: as §1
# [9] = biological target: ELF4 (Homo sapiens, UniProt Q99607 1-663)
# Outline: as §1
# [10] = biological target: T6, ELK4 (Homo sapiens, UniProt P28324-2 1-405)
# T6 sequence: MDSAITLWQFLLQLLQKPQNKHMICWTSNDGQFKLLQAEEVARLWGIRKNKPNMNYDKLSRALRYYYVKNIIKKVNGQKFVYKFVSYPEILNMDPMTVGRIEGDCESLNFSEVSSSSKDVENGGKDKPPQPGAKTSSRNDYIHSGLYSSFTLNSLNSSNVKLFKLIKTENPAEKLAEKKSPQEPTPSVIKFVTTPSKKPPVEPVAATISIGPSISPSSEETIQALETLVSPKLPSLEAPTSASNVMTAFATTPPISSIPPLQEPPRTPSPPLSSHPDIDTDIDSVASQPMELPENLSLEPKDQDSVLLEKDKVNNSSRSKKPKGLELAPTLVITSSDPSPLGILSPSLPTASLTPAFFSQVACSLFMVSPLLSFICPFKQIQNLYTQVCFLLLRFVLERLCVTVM
# Outline: as §1
# Chain of ELF4 (Q99607 whole entry): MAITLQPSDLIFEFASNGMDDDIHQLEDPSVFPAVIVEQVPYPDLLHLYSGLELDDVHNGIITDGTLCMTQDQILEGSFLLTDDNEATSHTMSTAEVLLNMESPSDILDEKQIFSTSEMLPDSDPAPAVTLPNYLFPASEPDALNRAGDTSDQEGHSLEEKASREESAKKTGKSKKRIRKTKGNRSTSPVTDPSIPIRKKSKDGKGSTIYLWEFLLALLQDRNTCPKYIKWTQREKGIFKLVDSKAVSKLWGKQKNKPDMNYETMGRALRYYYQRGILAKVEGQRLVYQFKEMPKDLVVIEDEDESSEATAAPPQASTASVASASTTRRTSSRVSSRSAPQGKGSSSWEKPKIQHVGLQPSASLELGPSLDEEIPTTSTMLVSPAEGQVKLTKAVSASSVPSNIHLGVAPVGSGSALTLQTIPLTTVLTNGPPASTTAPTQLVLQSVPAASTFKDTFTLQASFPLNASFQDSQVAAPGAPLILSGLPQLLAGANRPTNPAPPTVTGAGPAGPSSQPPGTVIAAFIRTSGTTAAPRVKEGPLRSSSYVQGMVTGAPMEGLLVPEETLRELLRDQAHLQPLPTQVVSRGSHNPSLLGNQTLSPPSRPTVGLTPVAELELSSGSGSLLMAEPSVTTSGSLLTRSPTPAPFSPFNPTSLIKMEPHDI
# Chain of SPIB (Q01892 whole entry): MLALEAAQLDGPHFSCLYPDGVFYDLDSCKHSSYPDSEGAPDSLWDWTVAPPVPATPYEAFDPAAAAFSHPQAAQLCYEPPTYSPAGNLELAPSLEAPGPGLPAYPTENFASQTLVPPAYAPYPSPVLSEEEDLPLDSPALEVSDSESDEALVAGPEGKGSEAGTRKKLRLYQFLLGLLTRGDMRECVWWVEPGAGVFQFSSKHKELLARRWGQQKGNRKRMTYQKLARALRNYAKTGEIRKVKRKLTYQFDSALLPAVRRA
# Chain of ETV5 (P41161 whole entry): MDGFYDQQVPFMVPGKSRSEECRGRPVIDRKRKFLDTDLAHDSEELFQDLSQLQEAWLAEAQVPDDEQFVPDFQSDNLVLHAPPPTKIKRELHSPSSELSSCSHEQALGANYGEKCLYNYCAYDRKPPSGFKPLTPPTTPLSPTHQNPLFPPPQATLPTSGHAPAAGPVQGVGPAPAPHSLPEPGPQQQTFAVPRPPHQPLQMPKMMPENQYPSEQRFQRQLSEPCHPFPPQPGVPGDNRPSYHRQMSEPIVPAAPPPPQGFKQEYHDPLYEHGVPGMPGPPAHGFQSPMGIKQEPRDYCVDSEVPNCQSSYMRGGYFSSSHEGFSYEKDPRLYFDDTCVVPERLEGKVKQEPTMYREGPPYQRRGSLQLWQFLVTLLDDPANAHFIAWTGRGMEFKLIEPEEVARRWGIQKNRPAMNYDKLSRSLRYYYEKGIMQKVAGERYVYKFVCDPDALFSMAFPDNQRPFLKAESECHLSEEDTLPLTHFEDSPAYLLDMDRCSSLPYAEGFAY
# Chain of ELF1 (P32519 whole entry): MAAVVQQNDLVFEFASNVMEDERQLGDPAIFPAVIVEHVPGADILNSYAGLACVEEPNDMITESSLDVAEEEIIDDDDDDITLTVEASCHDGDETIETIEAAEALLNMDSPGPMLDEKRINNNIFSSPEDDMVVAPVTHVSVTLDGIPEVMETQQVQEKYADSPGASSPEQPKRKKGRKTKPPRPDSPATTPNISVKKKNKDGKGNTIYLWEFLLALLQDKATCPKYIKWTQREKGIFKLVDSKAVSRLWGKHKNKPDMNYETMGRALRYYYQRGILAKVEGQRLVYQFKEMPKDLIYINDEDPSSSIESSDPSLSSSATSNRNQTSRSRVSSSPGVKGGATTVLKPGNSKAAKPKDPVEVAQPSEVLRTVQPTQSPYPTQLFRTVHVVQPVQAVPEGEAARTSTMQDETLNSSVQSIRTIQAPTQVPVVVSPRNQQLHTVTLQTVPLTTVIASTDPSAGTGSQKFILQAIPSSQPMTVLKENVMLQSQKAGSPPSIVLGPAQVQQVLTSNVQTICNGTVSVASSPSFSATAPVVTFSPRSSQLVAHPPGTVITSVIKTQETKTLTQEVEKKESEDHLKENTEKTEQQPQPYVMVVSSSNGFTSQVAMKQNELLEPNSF
sequence,measurement,setting,value
AAGATC,binding signal,[1],"1.07 fold enrichment (6-mer frequency, TF over GST control)"
same,binding signal,[2],"1.08 fold enrichment (6-mer frequency, TF over GST control)"
same,binding signal,[3],"1.07 fold enrichment (6-mer frequency, TF over GST control)"
same,binding signal,[4],"1.05 fold enrichment (6-mer frequency, TF over GST control)"
same,binding signal,[5],"1.04 fold enrichment (6-mer frequency, TF over GST control)"
same,binding signal,[6],"1.13 fold enrichment (6-mer frequency, TF over GST control)"
same,binding signal,[7],"1.03 fold enrichment (6-mer frequency, TF over GST control)"
same,binding signal,[8],"1.03 fold enrichment (6-mer frequency, TF over GST control)"
same,binding signal,[9],"1.03 fold enrichment (6-mer frequency, TF over GST control)"
same,binding signal,[10],"1.01 fold enrichment (6-mer frequency, TF over GST control)"
